# Experimental data published in PubChem BioAssay (EPA / NIEHS).
# Values joined by “and” are separate entries in the source; they are usually repeats but may differ in a detail not shown here. Equal entries are not always repeated. Inconclusive results are not listed. Some compounds were tested as several samples or in several runs, with calls that do not always agree. Active and inactive are the calls of the source. The calls were made as follows: active = hit-call score of the fitted dose curve at least 0.9, where 1 is the maximum; inconclusive = response in the unintended direction; inactive = score below 0.9.
# Molecular target: D(1A) dopamine receptor (Homo sapiens) (UniProt P21728)
# Sequence (P21728 whole entry, looked up): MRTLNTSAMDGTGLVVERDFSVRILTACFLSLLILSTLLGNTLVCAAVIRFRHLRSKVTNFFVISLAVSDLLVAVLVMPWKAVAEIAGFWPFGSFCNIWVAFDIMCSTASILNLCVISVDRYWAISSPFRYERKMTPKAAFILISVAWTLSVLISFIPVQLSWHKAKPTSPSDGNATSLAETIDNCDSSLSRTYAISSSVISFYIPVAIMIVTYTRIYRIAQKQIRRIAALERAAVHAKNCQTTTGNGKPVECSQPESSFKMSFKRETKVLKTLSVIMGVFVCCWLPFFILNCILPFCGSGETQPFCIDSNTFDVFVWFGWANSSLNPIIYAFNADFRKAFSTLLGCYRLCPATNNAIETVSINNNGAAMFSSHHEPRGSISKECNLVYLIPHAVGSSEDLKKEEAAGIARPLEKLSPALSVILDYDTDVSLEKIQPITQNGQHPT
# Test: NVS_GPCR_hDRD1: NovaScreen (NVS) G Protein-Coupled Receptor Assay for human Dopamine Receptor D1 (DRD1) (AID 2283269)
# Procedure, shortened: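 Radioligand displacement binding on membranes/protein extracted from HEK293 expressing human D1, cell-free; read 1 h after dosing by filter-based scintillation counting. Primary screen in duplicate at 25 uM, actives followed up in concentration series; signal loss versus DMSO baseline.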
Structure (SMILES),AC50,outcome
O=C1c2ccccc2C(=O)N1SC(Cl)(Cl)Cl,13.3 µM (active),–
Oc1ccc(Cl)cc1Cc1ccccc1,33 µM (active) [middle of 6 runs],–
Oc1cc(Cl)ccc1Oc1ccc(Cl)cc1Cl,25 µM (active),inactive
N#Cc1c(Cl)c(Cl)c(Cl)c(C#N)c1Cl,15.5 µM (active),–

# Molecular target: Muscarinic acetylcholine receptor M1 (Homo sapiens) (UniProt P11229)
# Sequence (P11229 whole entry, looked up): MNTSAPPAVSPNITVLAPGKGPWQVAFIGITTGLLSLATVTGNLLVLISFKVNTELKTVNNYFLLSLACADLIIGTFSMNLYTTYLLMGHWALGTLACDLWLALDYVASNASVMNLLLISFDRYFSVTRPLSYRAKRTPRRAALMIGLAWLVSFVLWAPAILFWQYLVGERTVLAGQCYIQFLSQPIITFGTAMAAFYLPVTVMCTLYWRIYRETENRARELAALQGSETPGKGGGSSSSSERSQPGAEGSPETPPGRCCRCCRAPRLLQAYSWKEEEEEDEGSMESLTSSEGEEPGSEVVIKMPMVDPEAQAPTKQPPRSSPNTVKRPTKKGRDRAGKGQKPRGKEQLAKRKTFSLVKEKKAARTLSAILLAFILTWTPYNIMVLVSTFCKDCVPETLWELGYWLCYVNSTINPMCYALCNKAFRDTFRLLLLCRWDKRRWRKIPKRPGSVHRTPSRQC
# Test: NVS_GPCR_hM1: NovaScreen (NVS) G Protein-Coupled Receptor Assay for human Muscarinic, M1 Receptor (AID 2283270)
# Procedure, shortened: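 Cell-free radioligand displacement using membrane protein extracted from CHO cells, read by filter-based scintillation counting 1 h after dosing. Loss of bound signal fitted versus DMSO; primary screen single concentration 25 uM in duplicate, actives followed by concentration series.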
Structure (SMILES),outcome,AC50
O=C(O)CCCOc1ccc(Cl)cc1Cl,inactive,–
CCc1ccc(C(=O)NN(C(=O)c2cc(C)cc(C)c2)C(C)(C)C)cc1,inactive,–
[2H]C1([2H])[n+]2ccccc2-c2cccc[n+]2C1([2H])[2H],–,12.9 µM (active)
CC(C)N(C(=O)COc1nnc(C(F)(F)F)s1)c1ccc(F)cc1,inactive,–

# Molecular target: human Leukotriene B4 Receptor 1 (LTB4-BLT1), LTB4R (gene 1241) (UniProt Q15722)
# Sequence (Q15722 whole entry, looked up): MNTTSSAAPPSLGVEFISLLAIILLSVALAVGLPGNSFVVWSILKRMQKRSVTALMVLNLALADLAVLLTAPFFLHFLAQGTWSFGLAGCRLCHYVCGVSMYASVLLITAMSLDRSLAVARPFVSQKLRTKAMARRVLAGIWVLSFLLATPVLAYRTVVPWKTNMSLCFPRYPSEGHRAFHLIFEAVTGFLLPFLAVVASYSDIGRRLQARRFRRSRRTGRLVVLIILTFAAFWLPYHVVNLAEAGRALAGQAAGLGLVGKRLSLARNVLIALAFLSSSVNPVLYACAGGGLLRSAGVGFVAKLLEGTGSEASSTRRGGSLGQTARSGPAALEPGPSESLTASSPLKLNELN
# Test: NVS_GPCR_hLTB4_BLT1: NovaScreen (NVS) G Protein-Coupled Receptor Assay for human Leukotriene B4 Receptor 1 (LTB4-BLT1) (AID 2283271)
# Procedure, shortened: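 Radioligand displacement binding on receptor extracted from human neutrophils, cell-free, 1 h after dosing; filter-based scintillation counting. Primary screen in duplicate at 25 uM, actives retested in concentration-response up to 50 uM; loss of signal versus DMSO.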
Structure (SMILES),outcome,AC50
CCCN(CCOc1c(Cl)cc(Cl)cc1Cl)C(=O)n1ccnc1,inactive,–
CCc1ccc(C(=O)NN(C(=O)c2cc(C)cc(C)c2)C(C)(C)C)cc1,inactive,–
O=C(O)C(F)(F)C(F)(F)C(F)(F)C(F)(F)C(F)(F)C(F)(F)C(F)(F)F,–,35.2 µM (active)
COP(=S)(OC)Oc1ccc([N+](=O)[O-])cc1,inactive,–
O=S(=O)(O)C(F)(F)C(F)(F)C(F)(F)C(F)(F)C(F)(F)C(F)(F)C(F)(F)C(F)(F)F,–,30.1 µM (active) [middle of 4 runs]

# Molecular target: Muscarinic acetylcholine receptor M3 (Homo sapiens) (UniProt P20309)
# Sequence (P20309 whole entry, looked up): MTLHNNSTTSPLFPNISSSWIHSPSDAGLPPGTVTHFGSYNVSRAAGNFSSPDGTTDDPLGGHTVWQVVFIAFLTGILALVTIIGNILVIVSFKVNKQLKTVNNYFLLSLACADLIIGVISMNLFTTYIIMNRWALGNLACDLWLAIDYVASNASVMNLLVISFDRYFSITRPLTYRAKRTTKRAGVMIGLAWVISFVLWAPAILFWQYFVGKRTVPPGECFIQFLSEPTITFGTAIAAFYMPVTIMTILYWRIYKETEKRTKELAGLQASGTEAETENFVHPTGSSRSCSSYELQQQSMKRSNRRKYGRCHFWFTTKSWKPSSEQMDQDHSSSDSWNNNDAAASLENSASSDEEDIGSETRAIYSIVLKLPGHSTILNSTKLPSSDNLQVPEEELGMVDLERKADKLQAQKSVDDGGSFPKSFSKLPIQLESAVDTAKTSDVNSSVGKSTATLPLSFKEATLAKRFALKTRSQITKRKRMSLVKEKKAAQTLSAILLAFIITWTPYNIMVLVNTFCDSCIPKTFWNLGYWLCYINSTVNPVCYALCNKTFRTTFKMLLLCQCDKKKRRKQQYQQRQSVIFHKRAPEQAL
# Test: NVS_GPCR_hM3: NovaScreen (NVS) G Protein-Coupled Receptor Assay for human Muscarinic, M3 Receptor (AID 2283272)
# Procedure, shortened: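 Radioligand displacement binding on human M3 receptor in CHO-derived membranes, 1 h incubation, filter-based scintillation counting. Primary screen in duplicate at 25 uM; actives followed up in concentration series; loss of signal versus DMSO.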
Structure (SMILES),AC50,outcome
Oc1ccc(Cl)cc1Cc1ccccc1,39.4 µM (active),inactive
CCc1ccc(C(=O)NN(C(=O)c2cc(C)cc(C)c2)C(C)(C)C)cc1,0.194 µM (active),–
[2H]C1([2H])[n+]2ccccc2-c2cccc[n+]2C1([2H])[2H],4.96 µM (active),–

# Molecular target: Muscarinic acetylcholine receptor M2 (Homo sapiens) (UniProt P08172)
# Sequence (P08172 whole entry, looked up): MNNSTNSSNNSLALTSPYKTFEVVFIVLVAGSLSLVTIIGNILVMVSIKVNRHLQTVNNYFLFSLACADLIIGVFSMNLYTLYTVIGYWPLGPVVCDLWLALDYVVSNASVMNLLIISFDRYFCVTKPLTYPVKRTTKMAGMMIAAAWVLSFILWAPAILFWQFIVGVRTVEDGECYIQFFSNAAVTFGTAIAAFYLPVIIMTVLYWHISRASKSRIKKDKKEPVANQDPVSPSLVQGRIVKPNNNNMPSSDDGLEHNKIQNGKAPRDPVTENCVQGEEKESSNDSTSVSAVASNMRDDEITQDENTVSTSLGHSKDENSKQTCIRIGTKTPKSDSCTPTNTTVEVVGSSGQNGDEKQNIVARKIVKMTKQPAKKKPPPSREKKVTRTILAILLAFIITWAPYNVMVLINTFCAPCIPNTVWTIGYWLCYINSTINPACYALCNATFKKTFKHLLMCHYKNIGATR
# Test: NVS_GPCR_hM2: NovaScreen (NVS) G Protein-Coupled Receptor Assay for human Muscarinic, M2 Receptor (AID 2283273)
# Procedure, shortened: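 Radioligand displacement on human M2 receptor membranes from CHO cells, 1 h incubation, filtration with scintillation counting. Primary screen in duplicate at 25 uM; actives retested in concentration series; loss of signal fitted versus DMSO.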
Structure (SMILES),outcome,AC50
Oc1ccc(Cl)cc1Cc1ccccc1,inactive,–
CCc1ccc(C(=O)NN(C(=O)c2cc(C)cc(C)c2)C(C)(C)C)cc1,–,0.152 µM (active)
COP(=S)(OC)Oc1ccc([N+](=O)[O-])cc1,inactive,–

# Molecular target: human Muscarinic, M4 Receptor, CHRM4 (gene 1132) (UniProt P08173)
# Sequence (P08173 whole entry, looked up): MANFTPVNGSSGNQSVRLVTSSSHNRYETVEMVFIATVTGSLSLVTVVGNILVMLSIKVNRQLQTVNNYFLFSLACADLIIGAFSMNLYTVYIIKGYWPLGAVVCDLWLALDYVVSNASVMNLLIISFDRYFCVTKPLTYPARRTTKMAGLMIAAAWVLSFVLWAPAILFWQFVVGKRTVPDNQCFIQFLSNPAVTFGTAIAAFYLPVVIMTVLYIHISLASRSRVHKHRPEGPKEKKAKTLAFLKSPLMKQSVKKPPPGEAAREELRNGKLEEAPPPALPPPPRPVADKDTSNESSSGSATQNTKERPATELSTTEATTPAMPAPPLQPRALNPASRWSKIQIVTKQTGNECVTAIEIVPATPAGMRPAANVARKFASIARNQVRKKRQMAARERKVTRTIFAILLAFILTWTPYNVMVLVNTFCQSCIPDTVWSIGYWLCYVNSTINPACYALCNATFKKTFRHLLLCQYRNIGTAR
# Test: NVS_GPCR_hM4: NovaScreen (NVS) G Protein-Coupled Receptor Assay for human Muscarinic, M4 Receptor (AID 2283274)
# Description: NVS_GPCR_hM4 is a biochemical, single-readout assay that uses extracted gene-proteins from CHO in a cell-free assay. Measurements were taken 1 hour after chemical dosing in a 96-well plate.NVS_GPCR_hM4 is one of one assay component(s) measured or calculated from the NVS_GPCR_hM4 assay. It is designed to make measurements of radioligand binding, a form of binding reporter, as detected with scintillation counting signals by Filter-based radiodetection technology.Data from the assay component NVS_GPCR_hM4 was analyzed into 1 assay endpoint. This assay endpoint, NVS_GPCR_hM4, was analyzed in the positive analysis fitting direction relative to DMSO as the negative control and baseline of activity. Using a type of binding reporter, loss-of-signal activity can be used to understand changes in the binding as they relate to the gene CHRM4. Furthermore, this assay endpoint can be referred to as a primary readout, because the performed assay has only produced 1 assay endpoint. To generalize the intended target to other relatable targets, this assay endpoint is annotated to the gpcr intended target family, where the subfamily is rhodopsin-like receptor.
# Binding assays used specific radioligands (tritiated, iodinated) with non-radioactive competitive displacement ligands in agonist or antagonist protocols (as indicated) and various reference compounds and inhibitors to titrate specific binding to receptors and transporters. Most enzyme assays (CYPs, kinases, phosphatases, proteases, HDACs) used recombinant protein and specific substrates (fluorescence mostly, some colorimetric and radioactive) and inhibitors, followed by a biochemical separation of substrate and product. All assays for the biochemical HTS were initially run in duplicate at a single concentration (10 uM for CYP450 assays and […] uM for all others). […] Each assay was run with positive and negative controls, and concurrent controls on every plate. The follow-up (secondary) screen tested active chemical-pairs in concentration series, as well as a few additional assays not tested in the primary screen, some selected negative inactives, and several cases re-run in the concentration series for confirmatory purposes.
Structure (SMILES),AC50,outcome
Oc1ccc(Cl)cc1Cc1ccccc1,31.8 µM (active) and 25.2 µM (active),inactive
CCc1ccc(C(=O)NN(C(=O)c2cc(C)cc(C)c2)C(C)(C)C)cc1,–,inactive
CCOCN(C(=O)CCl)c1c(C)cccc1CC,–,inactive
O=S1OCC2C(CO1)C1(Cl)C(Cl)=C(Cl)C2(Cl)C1(Cl)Cl (stereo unspecified),–,inactive
COP(=S)(OC)Oc1ccc([N+](=O)[O-])cc1,12.1 µM (active),–
Oc1cc(Cl)ccc1Oc1ccc(Cl)cc1Cl,–,inactive

# Molecular target: Neuropeptide Y receptor type 2 (Homo sapiens) (UniProt P49146)
# Sequence (P49146 whole entry, looked up): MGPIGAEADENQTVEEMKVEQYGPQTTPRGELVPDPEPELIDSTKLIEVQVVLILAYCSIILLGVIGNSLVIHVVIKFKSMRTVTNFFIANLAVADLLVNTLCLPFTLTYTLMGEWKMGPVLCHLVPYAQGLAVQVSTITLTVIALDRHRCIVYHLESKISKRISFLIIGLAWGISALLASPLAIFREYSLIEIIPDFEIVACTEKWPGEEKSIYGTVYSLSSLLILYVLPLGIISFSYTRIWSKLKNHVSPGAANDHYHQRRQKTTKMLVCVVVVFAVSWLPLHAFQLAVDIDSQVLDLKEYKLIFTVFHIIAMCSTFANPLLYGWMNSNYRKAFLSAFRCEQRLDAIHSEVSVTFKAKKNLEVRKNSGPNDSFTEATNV
# Test: NVS_GPCR_hNPY2: NovaScreen (NVS) G Protein-Coupled Receptor Assay for human Neuropeptide Receptor Y2 (NPY2) (AID 2283277)
# Procedure, shortened: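 Radioligand binding on membranes extracted from SK-N-MC cells, cell-free, read 1 h after dosing by filter-based scintillation counting. Loss of signal vs DMSO. Primary screen in duplicate at 25 uM; actives followed up in concentration-response up to 50 uM.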
Structure (SMILES),outcome,AC50
CCOC1Oc2ccc(OS(C)(=O)=O)cc2C1(C)C (stereo unspecified),inactive,–
O=C(O)C(F)(F)C(F)(F)C(F)(F)C(F)(F)C(F)(F)C(F)(F)C(F)(F)F,inactive,–
COP(=S)(OC)Oc1ccc([N+](=O)[O-])cc1,–,0.043 µM (active)
O=S(=O)(O)C(F)(F)C(F)(F)C(F)(F)C(F)(F)C(F)(F)C(F)(F)C(F)(F)C(F)(F)F,inactive,–

# Molecular target: human Neurokinin, NK2 Receptor, TACR2 (gene 6865) (UniProt P21452)
# Sequence (P21452 whole entry, looked up): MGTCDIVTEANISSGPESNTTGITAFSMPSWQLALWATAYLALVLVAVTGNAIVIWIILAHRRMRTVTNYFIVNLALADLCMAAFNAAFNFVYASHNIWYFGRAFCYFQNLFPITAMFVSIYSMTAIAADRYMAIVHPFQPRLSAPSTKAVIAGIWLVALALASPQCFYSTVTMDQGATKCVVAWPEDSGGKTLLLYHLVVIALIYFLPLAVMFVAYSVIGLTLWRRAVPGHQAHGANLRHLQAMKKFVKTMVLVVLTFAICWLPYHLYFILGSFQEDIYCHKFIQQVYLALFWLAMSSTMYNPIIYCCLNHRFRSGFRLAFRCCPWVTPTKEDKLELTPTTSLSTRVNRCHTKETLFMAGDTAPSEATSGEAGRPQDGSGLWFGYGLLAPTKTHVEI
# Test: NVS_GPCR_hNK2: NovaScreen (NVS) G Protein-Coupled Receptor Assay for human Neurokinin, NK2 Receptor (AID 2283278);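 also: actives reduce bound radioligand signal relative to DMSO baseline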
# Procedure, shortened: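 Radioligand binding on membranes from CHO cells expressing receptor, filter-based scintillation read 4 h after dosing. Initial duplicate screen at 25 uM, actives in concentration series; loss of signal versus DMSO.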
Structure (SMILES),AC50,outcome
Oc1ccc(Cl)cc1Cc1ccccc1,29.2 µM (active) [middle of 6 runs],–
CCCN(CCOc1c(Cl)cc(Cl)cc1Cl)C(=O)n1ccnc1,–,inactive
O=C(O)C(F)(F)C(F)(F)C(F)(F)C(F)(F)C(F)(F)C(F)(F)C(F)(F)F,–,inactive
CC[C@H](C)[C@H]1O[C@]2(C=C[C@@H]1C)C[C@@H]1C[C@@H](C/C=C(\C)[C@@H](O[C@H]3C[C@H](OC)[C@@H](O[C@H]4C[C@H](OC)[C@@H](O)[C@H](C)O4)[C@H](C)O3)[C@@H](C)/C=C/C=C3\CO[C@@H]4[C@H](O)C(C)=C[C@@H](C(=O)O1)[C@]34O)O2 (tested in a mixture with another compound),6.9 µM (active),–
Oc1cc(Cl)ccc1Oc1ccc(Cl)cc1Cl,25.5 µM (active),–
O=S(=O)(O)C(F)(F)C(F)(F)C(F)(F)C(F)(F)C(F)(F)C(F)(F)C(F)(F)C(F)(F)F,–,inactive

# Molecular target: human Opioid Receptor Delta 1 (Opiate D1), OPRD1 (gene 4985) (UniProt P41143)
# Sequence (P41143 whole entry, looked up): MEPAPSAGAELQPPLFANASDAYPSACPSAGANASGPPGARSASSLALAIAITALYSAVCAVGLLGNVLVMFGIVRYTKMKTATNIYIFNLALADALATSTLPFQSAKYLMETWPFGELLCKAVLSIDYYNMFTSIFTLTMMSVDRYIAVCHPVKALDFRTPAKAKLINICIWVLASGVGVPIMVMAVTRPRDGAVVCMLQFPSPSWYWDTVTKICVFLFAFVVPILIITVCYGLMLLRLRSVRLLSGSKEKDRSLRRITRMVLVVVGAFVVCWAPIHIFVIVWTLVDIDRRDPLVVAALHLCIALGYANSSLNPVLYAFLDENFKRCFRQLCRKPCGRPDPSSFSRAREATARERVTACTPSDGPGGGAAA
# Test: NVS_GPCR_hOpiate_D1: NovaScreen (NVS) G Protein-Coupled Receptor Assay for human Opioid Receptor Delta 1 (Opiate D1) (AID 2283280)
# Procedure, shortened: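 Radioligand displacement on membranes from CHO cells expressing the receptor, read by filter scintillation counting 1 h after dosing. Duplicate single-point screen at 25 uM, then concentration series for actives; loss of signal versus DMSO.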
Structure (SMILES),outcome,AC50
Cc1cc(C)nc(NC(=O)NS(=O)(=O)c2ccccc2C(=O)OC2COC2)n1,inactive,–
Oc1ccc(Cl)cc1Cc1ccccc1,–,25.2 µM (active) and 13.3 µM (active)
CCCN(CCOc1c(Cl)cc(Cl)cc1Cl)C(=O)n1ccnc1,inactive,–
O=C(O)C(F)(F)C(F)(F)C(F)(F)C(F)(F)C(F)(F)C(F)(F)C(F)(F)F,inactive,–
Oc1cc(Cl)ccc1Oc1ccc(Cl)cc1Cl,inactive,10.7 µM (active) and 25.5 µM (active) and 9.39 µM (active)
O=S(=O)(O)C(F)(F)C(F)(F)C(F)(F)C(F)(F)C(F)(F)C(F)(F)C(F)(F)C(F)(F)F,inactive,–

# Molecular target: human Thromboxane A2 Receptor (TXA2), TBXA2R (gene 6915) (UniProt P21731)
# Sequence (P21731 whole entry, looked up): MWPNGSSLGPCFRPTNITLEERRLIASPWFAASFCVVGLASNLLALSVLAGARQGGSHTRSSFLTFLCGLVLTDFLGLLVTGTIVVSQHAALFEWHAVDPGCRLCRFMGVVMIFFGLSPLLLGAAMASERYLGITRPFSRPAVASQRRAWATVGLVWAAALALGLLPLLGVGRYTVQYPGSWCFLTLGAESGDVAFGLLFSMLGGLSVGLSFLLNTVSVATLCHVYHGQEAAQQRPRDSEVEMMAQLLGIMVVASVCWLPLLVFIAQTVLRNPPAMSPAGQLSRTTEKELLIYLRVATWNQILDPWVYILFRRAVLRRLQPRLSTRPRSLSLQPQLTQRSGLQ
# Test: NVS_GPCR_hTXA2: NovaScreen (NVS) G Protein-Coupled Receptor Assay for human Thromboxane A2 Receptor (TXA2) (AID 2283282);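 also: actives reduce bound radioligand signal relative to DMSO baseline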
# Procedure, shortened: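 Human platelet membranes tested for radioligand displacement by filtration and scintillation counting 1 h post-dose. Screened in duplicate at 25 uM; activity fitted as signal loss relative to DMSO.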
Structure (SMILES),AC50,outcome
Oc1ccc(Cl)cc1Cc1ccccc1,7.86 µM (active) and 5.43 µM (active),inactive
O=C(O)C(F)(F)C(F)(F)C(F)(F)C(F)(F)C(F)(F)C(F)(F)C(F)(F)F,9.44 µM (active),inactive
O=S(=O)(O)C(F)(F)C(F)(F)C(F)(F)C(F)(F)C(F)(F)C(F)(F)C(F)(F)C(F)(F)F,15.8 µM (active) [middle of 4 runs],inactive
